Results filed as inconclusive are left out. Active and inactive are the calls of the source. Unless noted, calls come from the whole dose curve; as a rule, active = well fitted curve in the direction sought with a large enough effect; inconclusive = small, poorly fitted or top-dose-only effect, or another doubt; inactive = no such curve, though single readings can be large; an effect the other way counts as inactive or inconclusive.

The text below walks through data of PubChem BioAssay (NCATS).

The target in assay [1] is Alpha-galactosidase A (Homo sapiens) (UniProt P06280). Briefly: Counterscreen for Glucocerebrosidase Inhibitors: qHTS Assay for Human alpha-Galactosidase at pH 4.5 (AID 992). Note: 0% is about no effect. In short, it runs like this: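 Human enzyme (2 nM) with 80 uM 4-methylumbelliferyl alpha-D-galactopyranoside in 50 mM citric acid, 0.005% Tween-20, pH 4.5, 20 min at room temperature. Compounds 0.7 nM–77 uM; fluorescence Ex 365/Em 440 after pH 10 stop; AC50 from Hill fits.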

Assay [2] has as its target alpha-glucosidase (Oryza sativa, rice) (UniProt Q653V4). Description: Counterscreen for Glucocerebrosidase Inhibitors: qHTS Assay for Rice alpha-Glucosidase at pH 5.0 (AID 997).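 Note: 0% = full activity with enzyme and -100% = basal without enzyme.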 The essentials:
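Rice alpha-glucosidase (4 nM final) with 400 uM 4-methylumbelliferyl-alpha-D-glucopyranoside in citrate buffer pH 5.0, 20 min at room temperature, stopped at pH 10; fluorescence 365/440 nm, compounds 0.7 nM–77 uM, AC50 from Hill fits.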

Assay [3] in a line: Validation of Assay for Modulators of Lamin A Splicing (AID 1459; active = well fitted curve in the direction sought with a large enough effect in the signal ratio; the % refers to the signal ratio;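 note: cells exposed to compound for two days before reading; 0% is about no effect; ratio rise marks activators and ratio drop marks inhibitors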). In short, it runs like this: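 Readout: ratio of GFP (500-530 nm) to RFP (575-640 nm) total object intensity by 488 nm laser-scanning cytometry after 48 hrs. Cells were HeLa S3 clones carrying lamin A-EGFP minigene plus DsRed2 viability reporter; vehicle 0.5% DMSO final.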
Assay [4] can be described thus: qHTS Assay for Lipid Storage Modulators (AID 1519; calls by dose curve; for activity change, negative = inhibition: % is set by controls: 0 for no effect and ±100 for the full control effect). The settings on record: Drosophila S3 cells, BODIPY lipid droplet/cell ratio, laser cytometry, cells loaded with oleic acid. In short, it runs like this:
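Cells seeded at 5,000 per well were treated with compounds over a concentration series and loaded with oleic acid (400 uM, as added). Lipid droplet fluorescence (488 nm excitation, 500-530 nm channel) was read by laser-scanning cytometry and normalized to 20 uM Triacsin C.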

Assay [5] in a line: Counterscreen for APE1 Inhibitors: Fluorescent Dye Displacement Validation Assay (AID 1707).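 Note: plate controls were ThO with dsDNA and no compound for no effect and ThO without dsDNA for full effect.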 In short, it runs like this: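 Thiazole Orange (250 nM) bound to 50 nM TAMRA-labelled dsDNA with tetrahydrofuran abasic site; displacement by DNA-binding compounds lowers fluorescence. Buffer 50 mM Tris-HCl pH 7.5, 50 mM NaCl, 2 mM MgCl2, 0.01% Tween-20; endpoint read at 480/540 nm.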

The nature of assay [6]: qHTS for differential inhibitors of proliferation of Plasmodium falciparum line 7G8 (AID 1815).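 For activity change, negative = inhibition: plate controls were vehicle wells for no effect and reference inhibitor wells for full effect.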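 Note: parasite growth measured after three days of incubation.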 Note: potency is the fitted concentration of half-maximal effect.
The nature of assay [7]: qHTS for differential inhibitors of proliferation of Plasmodium falciparum line GB4 (AID 1816).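 For activity change, negative = inhibition: 0% = vehicle DMSO and -100% = reference inhibitor.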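 Note: parasite growth measured after 72 h incubation.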 Note: potency is the fitted concentration of half-maximal effect. The settings on record: Potency: Plasmodium falciparum GB4 proliferation inhibition.
The nature of assay [8]: qHTS for differential inhibitors of proliferation of Plasmodium falciparum line 3D7 (AID 1876). Note: potency is the fitted concentration of half-maximal effect.
Assay [9] is described as follows: qHTS for differential inhibitors of proliferation of Plasmodium falciparum line D10 (AID 1877).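 For activity change, negative = inhibition: plate controls were vehicle wells for no effect and reference inhibitor wells for full effect.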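 Note: parasites grown with compound for 72 h before DNA staining.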 Note: potency is the fitted concentration of half-maximal effect.
Assay [10] in a line: qHTS for differential inhibitors of proliferation of Plasmodium falciparum line Dd2 (AID 1882).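 For activity change, negative = inhibition: plate controls were DMSO vehicle for no effect and 0.29 µM artemisinin for full effect.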 Note: nearly all actives have a fitted effect of over 65% in size. Note: potency is the fitted concentration of half-maximal effect. The settings on record: Potency: Plasmodium falciparum Dd2 proliferation inhibition. The essentials: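 Dd2-infected erythrocytes (0.3% parasitemia, 2.5% hematocrit final) incubated with compound 72 h at 37 C, 5% CO2; lysed with saponin/Triton buffer containing SYBR Green I, incubated overnight in the dark, then read by fluorescence (485/535 nm). Normalized to 0.29 uM artemisinin and DMSO.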

Assay [11] in a line: qHTS for differential inhibitors of proliferation of Plasmodium falciparum line W2 (AID 1883).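 Note: potency is the fitted concentration of half-maximal effect; parasites grown with compound for 72 h before lysis and staining.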 To be noted: Potency: Plasmodium falciparum W2 proliferation inhibition.
In assay [12] the target is DNA repair nuclease/redox regulator APEX1 (Homo sapiens) (UniProt P27695). Description: qHTS Validation Assay for Inhibitors of the Human Apurinic/apyrimidinic Endonuclease 1 (APE1) (AID 1705;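 note: TAMRA fluorescence gain over two minutes as APE1 cuts a quenched THF abasic duplex; % is set by controls: 0 for no effect and ±100 for the full control effect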). In short, it runs like this: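 Read-out: TAMRA fluorescence (525 nm ex, 598 nm em) from cleavage of a quenched THF abasic-site duplex, 50 nM final; activity taken as intensity change between third and first of three reads 60 s apart.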

The target in assay [13] is Endonuclease 4 (Escherichia coli (strain K12)) (UniProt P0A6C1). Briefly: Counterscreen for APE1 Inhibitors: qHTS Validation Assay for Inhibitors of Endonuclease IV (AID 1708). Note: % is set by controls: 0 for no effect and ±100 for the full control effect. The essentials: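 E. coli EndoIV at 2 nM final, preincubated 15 min at room temperature with compound, then 50 nM TAMRA/BHQ-2 THF abasic-site duplex added. Buffer: 50 mM Tris-HCl pH 7.5, 50 mM NaCl, 2 mM MgCl2, 1 mM DTT, 0.01% Tween-20. Kinetic fluorescence increase, third minus first read.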

Where [14] appears, read: measured here: cell count channel max response.
The mark [15] stands for this setting: measured here: lipid channel max response.

DNA repair nuclease/redox regulator APEX1 (Homo sapiens), sequence (P27695 whole entry, looked up): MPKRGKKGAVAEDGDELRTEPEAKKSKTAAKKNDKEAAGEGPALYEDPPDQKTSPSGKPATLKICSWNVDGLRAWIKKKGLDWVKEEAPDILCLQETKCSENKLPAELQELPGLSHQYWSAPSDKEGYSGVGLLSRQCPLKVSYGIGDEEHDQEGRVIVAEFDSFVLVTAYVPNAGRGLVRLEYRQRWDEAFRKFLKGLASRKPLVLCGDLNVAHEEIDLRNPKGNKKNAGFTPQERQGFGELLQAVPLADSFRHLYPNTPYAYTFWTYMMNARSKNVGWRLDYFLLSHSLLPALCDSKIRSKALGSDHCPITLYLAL
Alpha-galactosidase A (Homo sapiens), sequence (P06280 whole entry, looked up): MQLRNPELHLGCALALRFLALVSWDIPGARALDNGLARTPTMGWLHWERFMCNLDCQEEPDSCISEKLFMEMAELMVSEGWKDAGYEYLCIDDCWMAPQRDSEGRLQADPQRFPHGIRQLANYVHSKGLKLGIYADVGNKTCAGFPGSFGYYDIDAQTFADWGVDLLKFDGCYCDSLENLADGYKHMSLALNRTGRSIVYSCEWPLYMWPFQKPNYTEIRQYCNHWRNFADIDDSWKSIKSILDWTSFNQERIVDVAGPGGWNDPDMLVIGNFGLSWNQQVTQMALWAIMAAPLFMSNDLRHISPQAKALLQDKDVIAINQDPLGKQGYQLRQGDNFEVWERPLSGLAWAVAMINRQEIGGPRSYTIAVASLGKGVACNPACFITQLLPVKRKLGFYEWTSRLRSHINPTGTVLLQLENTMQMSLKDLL

As for `CC1=C(C)C(=O)C(CCCCC#CCCCC#CCO)=C(C)C1=O`, the outcome in assay [1], in assay [2], in [3] and in assay [5] was inactive. Moreover, in assay [4] (at 57.5 µM (top of the series)), the activity change, negative = inhibition was 1.13% (inactive). In addition, the max response in [4] (setting [14]) is -22.7%; in assay [4] (setting [15]) it was -21.4%. The Potency in assay [6] is 2.24 µM (active); in assay [7], 2.51 µM (active); in [8], 8.91 µM (active); in assay [9], 14.1 µM (active); in [10], 10 µM (active); in assay [11], 3.55 µM (active).

`CC(C(=O)O)c1ccc(CC2CCCC2=O)cc1` (configuration not stated): the molecule was classed as inactive in assay [3]. The activity change, negative = inhibition in assay [4] (at 57.5 µM (top of the series)) is -1.18% (inactive). Also, the max response in assay [4] (setting [14]) was -27.7%; in [4] (setting [15]), -27%. Also, the Potency entry in assay [12], in [6], in assay [7], in assay [8], in assay [9] and in assay [10] was “inactive” each time.

As to `Cc1nc2ccccn2c(=O)c1CCN1CCC(C(=O)c2ccc(F)cc2)CC1`, the call in assay [1], in assay [2], in assay [3] and in assay [5] was inactive. The activity change, negative = inhibition in [4] (at 57.5 µM (top of the series)) is 16.1% (inactive). The figures for the max response in assay [4] (setting [14]) and in [4] (setting [15]) were 7.37% and 24.1%, respectively. Besides, the Potency entry in assay [12] and in [13] was “inactive” each time. Further, the Potency in assay [6] was 7.94 µM (active); in assay [7], 11.2 µM (active); in [8], 10 µM (active); in assay [11] it was 7.94 µM (active).

In the case of `CCN(CC)CC(=O)Nc1c(C)cccc1C`, the call in assay [1], in assay [2], in assay [3] and in assay [5] was inactive. Further, the Potency result in assay [12], in assay [6], in assay [8], in assay [9] and in assay [10] was “inactive” throughout. Further, the Potency in assay [11] is 14.1 µM (active).

For the molecule `CC(C)COCC(CN(Cc1ccccc1)c1ccccc1)N1CCCC1` (configuration not stated), the result in [3] and in [5] was inactive. Besides, the activity change, negative = inhibition in [4] (at 57.5 µM (top of the series)) is 2.08% (inactive). The max response is 20% in assay [4] (setting [14]) and 26.2% in [4] (setting [15]). Further, the Potency result in assay [12], in assay [13], in [6], in assay [7], in assay [8] and in assay [9] was “inactive” throughout. In assay [10], the Potency result was “inactive”.

As for `COc1cc(C(=O)OCCCN2CCCN(CCCOC(=O)c3cc(OC)c(OC)c(OC)c3)CC2)cc(OC)c1OC`, the molecule was called inactive in assay [1], in assay [2], in [3] and in [5]. Also, in [4] (at 25.7 µM (top of the series)), the activity change, negative = inhibition was -0.679% (inactive). Also, the results for the max response in [4] (setting [14]) and in [4] (setting [15]) were 11.7% and 8.49%, respectively. In addition, the Potency result in assay [12] was “inactive”. Further, the Potency in assay [6] was 5.01 µM (active); in assay [7], 6.31 µM (active); in assay [8], 3.16 µM (active); in assay [9] it was 10 µM (active); in assay [10], 7.08 µM (active); in assay [11] it was 3.55 µM (active).

As to `CCOC(=O)C1=C(C)NC(C)=C(C(=O)OC)C1c1cccc([N+](=O)[O-])c1` (configuration not stated), the call in assay [3] was inactive. For the same molecule, the activity change, negative = inhibition in [4] (at 57.5 µM (top of the series)) is 1.63% (inactive). In addition, the max response in assay [4] (setting [14]) is -3.59%; in assay [4] (setting [15]) it was -4.4%. Further, the Potency entry in assay [12] and in assay [13] was “inactive” in each case. The Potency in assay [6] is 11.2 µM (active); in assay [7], 12.6 µM (active); in [8], 8.91 µM (active); in assay [9], 12.6 µM (active); in [11], 6.31 µM (active).

For `O=C(O)CP(=O)(O)O`, the outcome in assay [1], in [2], in assay [3] and in assay [5] was inactive. Moreover, the Potency result in assay [12], in [6], in assay [9] and in [10] was “inactive” in each case.

Take `C#CCN(C)CCCOc1ccc(Cl)cc1Cl`: the call in assay [2], in [3] and in assay [5] was inactive. In addition, the activity change, negative = inhibition in [4] (at 25.7 µM (top of the series)) was -0.841% (inactive). In addition, the max response in assay [4] (setting [14]) was -6.58%; in assay [4] (setting [15]), -5.76%. Further, the Potency result in [12], in assay [8], in assay [9] and in assay [10] was “inactive” throughout. The Potency in [11] is 11.2 µM (active).
